Assay [1] has as its target human Vitamin D Receptor (VDR), VDR (gene 7421) (UniProt P11473). The experiment in a line: ATG_VDR_TRANS: Attagene TRANS-FACTORIAL HepG2 Assay for human Vitamin D Receptor (VDR) (AID 2283022; active = hit-call score of the fitted dose curve at least 0.9, where 1 is the maximum). An outline of the steps: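 Steps: transfect HepG2 with GAL4-UAS-driven reporter constructs; dose compounds 24 h; isolate RNA, reverse-transcribe, PCR-amplify with 6-FAM-labelled primer extension and HpaI digestion; quantify fragments by capillary electrophoresis relative to DMSO.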

Assay [2] can be described thus: BSK_3C_SRB: Viability Assessment in the BioMAP Diversity Plus: 3C Assay (AID 2283023).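 Note: cells read 24 h after compound dosing; fitted both ways against DMSO so a hit may be signal rise or drop.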 The settings on record: primary human endothelial cells (HUVEC). The gist of the method: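 Absorbance at 560 nm of sulforhodamine B-stained (0.1%) total protein served as a cytotoxicity readout in human umbilical vein endothelial cells, 24 h after chemical treatment. Signal was fitted bidirectionally relative to DMSO.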

Read-out in assay [3]: Matrix Metallopeptidase 1 (MMP1), MMP1 (gene 4312)
The experiment in a line: BSK_BE3C_MMP1: BioMAP Diversity Plus: BE3C Assay for Matrix Metallopeptidase 1 (MMP1) Biomarker Activity (AID 2283024). Particulars: primary human bronchial epithelial cells; actives raise or lower the signal. An outline of the steps:
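In this multiplexed primary-cell system, human bronchial epithelium received chemicals for 24 h before an ELISA for MMP1. Values reflect bidirectional fits normalised to the DMSO baseline.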

A short description of assay [4]: BSK_3C_Vis: BioMAP Diversity Plus: 3C Assay for Morphology Visualization (AID 2283025).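 Note: fitted both ways so gain or loss versus DMSO counts.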 Particulars: primary human endothelial cells (HUVEC). An outline of the steps: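 Light-microscopy morphology readout, 24 h exposure, human primary umbilical vein endothelium; analysed relative to DMSO with bidirectional fitting.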
Assay [5] can be described thus: BSK_4H_SRB: Viability Assessment in the BioMAP Diversity Plus: 4H Assay (AID 2283027).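 Note: cells exposed to compound for 24 h before staining.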 The settings on record: primary human endothelial cells (HUVEC). An outline of the steps: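 Cytotoxicity readout: sulforhodamine B (0.1%) staining of total protein after 10% TCA fixation, measured at 560 nm in human umbilical vein endothelium at 24 h. DMSO set the baseline; fitting was bidirectional.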

A short description of assay [6]: BSK_BE3C_SRB: Viability Assessment in the BioMAP Diversity Plus: BE3C Assay (AID 2283028). The settings on record: primary human bronchial epithelial cells. The gist of the method: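 Cells (human bronchial epithelial, primary) are treated with chemicals, and after 24 h the parallel cultures are fixed in 10% TCA. These are then stained with 0.1% SRB and read at 560 nm. Gain or loss of signal is fitted relative to DMSO.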

Read-out in assay [7]: Thrombomodulin, THBD (gene 7056)
The experiment in a line: BSK_3C_Thrombomodulin: BioMAP Diversity Plus: 3C Assay for Thrombomodulin Biomarker Activity (AID 2283029). The settings on record: primary human endothelial cells (HUVEC); actives raise or lower the signal. An outline of the steps: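 In a multiplexed primary-cell system, human umbilical vein endothelium received chemical and was assayed 24 h later for thrombomodulin by ELISA. Parallel cultures were SRB-stained (0.1% SRB after 10% TCA fixation, read at 560 nm) to flag cytotoxicity.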

Read-out in assay [8]: Urokinase-type plasminogen activator receptor (uPAR), PLAUR (gene 5329)
Nature of the assay: BSK_4H_uPAR: BioMAP Diversity Plus: 4H Assay for Urokinase-type plasminogen activator receptor (uPAR) Biomarker Activity (AID 2283030). Particulars: primary human endothelial cells (HUVEC); actives raise or lower the signal. The gist of the method:
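Cell-surface uPAR ELISA signal, measured 24 h after dosing human umbilical vein endothelial cells, was analyzed with bidirectional fitting relative to DMSO. Parallel SRB staining of total protein tracked overt cytotoxicity.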

Read-out in assay [9]: Vascular endothelial growth factor receptor 2 (Homo sapiens) (UniProt P35968)
Nature of the assay: BSK_4H_VEGFRII: BioMAP Diversity Plus: 4H Assay for Vascular endothelial growth factor receptor 2 (VEGFR2) Biomarker Activity (AID 2283031). The settings on record: primary human endothelial cells (HUVEC); actives raise or lower the signal. The gist of the method:
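ELISA read-out of VEGFRII in primary human umbilical vein endothelium, taken 24 h after chemical treatment. Responses are expressed relative to DMSO, with bidirectional fitting.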

Read-out in assay [10]: Human Leukocyte Antigen - DR isotype (HLADR), HLA-DRA (gene 3122)
The experiment in a line: BSK_BE3C_HLADR: BioMAP Diversity Plus: BE3C Assay for Human Leukocyte Antigen - DR isotype (HLADR) Biomarker Activity (AID 2283032). The settings on record: primary human bronchial epithelial cells; actives raise or lower the signal. The gist of the method:
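BioMAP BE3C format: human bronchial epithelium, 24 h compound treatment, ELISA detection of HLA-DR, with bidirectional analysis relative to DMSO.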

Read-out in assay [11]: Vascular cell adhesion molecule 1 (VCAM1), VCAM1 (gene 7412)
The experiment in a line: BSK_4H_VCAM1: BioMAP Diversity Plus: 4H Assay for Vascular cell adhesion molecule 1 (VCAM1) Biomarker Activity (AID 2283033).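 Note: cell-surface VCAM-1 protein measured by ELISA.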 The settings on record: primary human endothelial cells (HUVEC); actives raise or lower the signal. The gist of the method:
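In this human endothelial (HUVEC) system, biomarker ELISA was run 24 h after compound addition, and total protein in parallel wells was assessed by SRB at 560 nm; DMSO served as negative control.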

Read-out in assay [12]: Interferon-gamma inducible Protein 10 (IP10), CXCL10 (gene 3627)
Nature of the assay: BSK_BE3C_IP10: BioMAP Diversity Plus: BE3C Assay for Interferon-gamma inducible Protein 10 (IP10) Biomarker Activity (AID 2283034). Particulars: primary human bronchial epithelial cells; actives raise or lower the signal. An outline of the steps: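 BE3C cells (human bronchial epithelial, primary); 24 h exposure; ELISA for IP-10; DMSO-referenced bidirectional fit.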

Read-out in assay [13]: Monokine induced gamma interferon (MIG), CXCL9 (gene 4283)
The experiment in a line: BSK_BE3C_MIG: BioMAP Diversity Plus: BE3C Assay for Monokine induced gamma interferon (MIG) Biomarker Activity (AID 2283035).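 Note: MIG protein measured by ELISA in BE3C cultures after 24 h of dosing.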 The settings on record: primary human bronchial epithelial cells; actives raise or lower the signal. The gist of the method: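 hu bronchial epithelial 1° cells, 24 h cpd; MIG by ELISA; bidirectional fit, DMSO = baseline.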

Read-out in assay [14]: Transforming growth factor beta 1 (TGFb1), TGFB1 (gene 7040)
The experiment in a line: BSK_BE3C_TGFb1: BioMAP Diversity Plus: BE3C Assay for Transforming growth factor beta 1 (TGFb1) Biomarker Activity (AID 2283036;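 note: TGF-b1 protein level measured by ELISA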). The settings on record: primary human bronchial epithelial cells; actives raise or lower the signal. An outline of the steps: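 TGF-b1 measured via ELISA, 24 h after chemical dosing of human bronchial epithelial cells (BE3C). Overt cytotoxicity assessed in parallel by SRB (0.1%, TCA-fixed, 560 nm); analysis bidirectional relative to DMSO.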

Read-out in assay [15]: Plasminogen activator inhibitor-1 (PAI1), SERPINE1 (gene 5054)
The experiment in a line: BSK_BE3C_PAI1: BioMAP Diversity Plus: BE3C Assay for Plasminogen activator inhibitor-1 (PAI1) Biomarker Activity (AID 2283037). The settings on record: primary human bronchial epithelial cells; actives raise or lower the signal. An outline of the steps: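 In this multiplexed primary-cell system, bronchial epithelial cells receive test chemical and are sampled at 24 h. PAI-1 is read by ELISA, with DMSO serving as negative control for bidirectional fitting.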

Read-out in assay [16]: urokinase plasminogen activator (uPA), PLAU (gene 5328)
Nature of the assay: BSK_BE3C_uPA: BioMAP Diversity Plus: BE3C Assay for urokinase plasminogen activator (uPA) Biomarker Activity (AID 2283038).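 Note: uPA protein level quantified by ELISA in cell cultures; uPA read one day after compound addition.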 The settings on record: primary human bronchial epithelial cells; actives raise or lower the signal. The gist of the method: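 Bronchial epithelial cells (human, primary); chemical 24 h; uPA by ELISA; bidirectional fit vs DMSO. SRB (0.1%, after 10% TCA fixation, 560 nm) in parallel cultures for cytotoxicity.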

Read-out in assay [17]: Urokinase-type plasminogen activator receptor (uPAR), PLAUR (gene 5329)
The experiment in a line: BSK_BE3C_uPAR: BioMAP Diversity Plus: BE3C Assay for Urokinase-type plasminogen activator receptor (uPAR) Biomarker Activity (AID 2283039).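 Note: cells exposed to compound for one day before measurement.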 Particulars: primary human bronchial epithelial cells; actives raise or lower the signal. The gist of the method: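 Chemically treated human bronchial epithelial cells (lung primary) are assayed for uPAR by ELISA after 24 h, with data fitted in both directions using DMSO as negative control.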

Read-out in assay [18]: Interleukin-6 (IL6), IL6 (gene 3569)
Nature of the assay: BSK_CASM3C_IL6: BioMAP Diversity Plus: CASM3C Assay for Interleukin-6 (IL6) Biomarker Activity for (AID 2283040). Particulars: primary human coronary artery smooth muscle cells; actives raise or lower the signal.

Read-out in assay [19]: Pselectin, SELP (gene 6403)
The experiment in a line: BSK_4H_Pselectin: BioMAP Diversity Plus: 4H Assay for Pselectin Biomarker Activity (AID 2283026). The settings on record: primary human endothelial cells (HUVEC); actives raise or lower the signal. An outline of the steps: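 Bidirectional fits against DMSO gave the endpoint. Cells: primary human umbilical vein endothelium, chemical-treated for 24 h before ELISA detection of P-selectin.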

Read-out in assay [20]: Tissue plasminogen activator (tPA), PLAT (gene 5327)
The experiment in a line: BSK_BE3C_tPA: BioMAP Diversity Plus: BE3C Assay for Tissue plasminogen activator (tPA) Biomarker Activity (AID 2283041).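 Note: tPA level quantified by ELISA one day after compound addition.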 The settings on record: primary human bronchial epithelial cells; actives raise or lower the signal. An outline of the steps: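 Using human lung primary bronchial epithelial cells, tPA was measured by ELISA 24 h after dosing; data fitted relative to DMSO.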

Structures are written as SMILES. Records with an inconclusive call do not appear. Activity calls are given as the source filed them. Rule for the calls, unless noted: active = hit-call score of the fitted dose curve at least 0.9, where 1 is the maximum; inactive = score below 0.9.

Sequence of human Vitamin D Receptor (VDR), VDR (gene 7421) (P11473 whole entry, looked up, the tested form may be a part): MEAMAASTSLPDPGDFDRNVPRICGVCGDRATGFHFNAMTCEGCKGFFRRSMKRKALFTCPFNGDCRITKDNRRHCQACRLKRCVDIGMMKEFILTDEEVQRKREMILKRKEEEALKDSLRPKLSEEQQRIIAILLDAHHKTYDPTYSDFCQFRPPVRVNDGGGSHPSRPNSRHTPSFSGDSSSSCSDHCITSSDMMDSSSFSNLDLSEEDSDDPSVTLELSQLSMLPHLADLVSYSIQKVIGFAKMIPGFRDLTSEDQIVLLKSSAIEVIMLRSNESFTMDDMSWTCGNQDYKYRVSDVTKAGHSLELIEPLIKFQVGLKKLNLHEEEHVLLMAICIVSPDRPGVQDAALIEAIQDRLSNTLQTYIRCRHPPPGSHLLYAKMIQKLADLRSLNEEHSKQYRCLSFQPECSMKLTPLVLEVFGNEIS

For `C=CCCCCCCCCC(=O)O`, the compound was classed as inactive in [1], in assay [2], in assay [3], in assay [4], in assay [5] and in assay [6]. Also, the outcome in [7], in [8], in [9], in assay [10], in assay [11] and in [12] was inactive. For the same compound, the result in assay [13], in [14], in [15], in assay [16], in assay [17] and in [18] was inactive.
In the case of `CCOCCO`, the result in assay [2], in assay [3], in assay [4], in assay [19], in [5] and in assay [6] was inactive. Further, the outcome in assay [7], in assay [8], in [9], in [10], in [11] and in [12] was inactive. The result in assay [13], in [14], in [15], in [16], in [17] and in assay [18] was inactive.
Take `NC(=O)NO`: the outcome in [1], in [2], in assay [3], in [4], in assay [6] and in [7] was inactive. In addition, the result in [8], in assay [9], in assay [10], in [11], in [12] and in assay [13] was inactive. The result in [14], in assay [15], in assay [16], in assay [17], in [18] and in [20] was inactive.
Turning to `CCCCCCCCCCCCc1ccccc1`, the outcome in assay [1], in assay [2], in assay [3], in assay [4], in assay [5] and in assay [6] was inactive. In addition, the outcome in assay [7], in assay [8], in assay [9], in [10], in assay [11] and in assay [12] was inactive. For the same compound, the outcome in assay [13], in assay [14], in [15], in [16], in [17] and in [18] was inactive. Also, in assay [20], the outcome was inactive.
In the case of `CN(C)c1ccc(Cc2ccc(N(C)C)cc2)cc1`, the call in assay [1], in [2], in assay [4], in assay [6], in [7] and in [8] was inactive. Moreover, the outcome in assay [9], in assay [11], in assay [13], in assay [14], in [15] and in assay [16] was inactive. Moreover, the result in assay [17], in [18] and in assay [20] was inactive. Further, the AC50 (as a rule, the concentration at which the activity in the assay is half-maximal) in [3] was 12.6 µM (active); in assay [10] it was 36.3 µM (active); in [12] it was 28.8 µM (active).
For the compound `CC(C)=CCCC(C)=CC=O`, the call in assay [1], in assay [2], in assay [3], in assay [4], in assay [6] and in assay [7] was inactive. Moreover, the outcome in assay [8], in assay [9], in [10], in [11], in [12] and in assay [13] was inactive. Besides, the result in assay [14], in assay [15], in [16], in assay [17], in [18] and in assay [20] was inactive.
On to `O=C1CCCCCN1`, for which the compound was called inactive in assay [1], in assay [2], in assay [3], in assay [4], in [5] and in assay [6]. In addition, the result in assay [7], in assay [8], in assay [9], in assay [10], in assay [11] and in assay [12] was inactive. Further, the outcome in [13], in assay [14], in assay [15], in [16], in assay [17] and in [18] was inactive. For the same compound, the result in assay [20] was inactive.
